Measurements: the supplement of paper PMC7765376
Counter-ions that a name gives are not always drawn. The full ranking holds about 1,500 compounds; the median of “Excess HSA synergy score (sum over dose matrix of excess over highest single agent)” is about 43, and the lowest 2% start at about -900. For the sample, the lowest values were picked, then their nearest neighbours and some compounds at random.

System: PEO-1
Assay: Excess HSA synergy score (sum over dose matrix of excess over highest single agent) (score (summed % response)); higher = less synergy / more antagonism (negative = synergy)
Conditions: 72 h, read-out: viability/apoptosis luminescence (CellTiter-Glo or Caspase3-Glo / not stated per table)
[1] = matrix design: 6x6, 5-fold dilutions (primary screen)
[2] = matrix design: 10x10, 9-step dilutions (confirmatory)

SMILES | Excess HSA synergy score [1] | Excess HSA synergy score [2]
COc1ccc(C2=N[C@@H](c3ccc(Cl)cc3)[C@@H](c3ccc(Cl)cc3)N2C(=O)N2CCNC(=O)C2)c(OC(C)C)c1 [Nutlin-3] + CC[C@H](NC(=O)[C@H](C)NC)C(=O)N1C[C@@H](O)C[C@H]1Cc1c(-c2[nH]c3cc(F)ccc3c2C[C@@H]2C[C@H](O)CN2C(=O)[C@H](CC)NC(=O)[C@H](C)NC)[nH]c2cc(F)ccc12 [Birinapant] | 264 | –
CC1(C)O[C@H]2CC(=O)OC[C@]23[C@H]2CC[C@@]4(C)[C@H](c5ccoc5)OC(=O)[C@H]5O[C@]54[C@]2(C)C(=O)C[C@@H]13 [Limonin] + CC[C@H](NC(=O)[C@H](C)NC)C(=O)N1C[C@@H](O)C[C@H]1Cc1c(-c2[nH]c3cc(F)ccc3c2C[C@@H]2C[C@H](O)CN2C(=O)[C@H](CC)NC(=O)[C@H](C)NC)[nH]c2cc(F)ccc12 [Birinapant] | 15.5 | –
CCc1cc(-c2n[nH]c(C)c2-c2ccc3c(c2)OCCO3)c(O)cc1O + CC[C@H](NC(=O)[C@H](C)NC)C(=O)N1C[C@@H](O)C[C@H]1Cc1c(-c2[nH]c3cc(F)ccc3c2C[C@@H]2C[C@H](O)CN2C(=O)[C@H](CC)NC(=O)[C@H](C)NC)[nH]c2cc(F)ccc12 [Birinapant] | 405 | –
COc1cccc2c1C(=O)c1c(O)c3c(c(O)c1C2=O)C[C@@](O)(C(=O)CO)C[C@@H]3O[C@H]1C[C@H](N)[C@H](O)[C@H](C)O1 [Doxorubicin] + CC[C@H](NC(=O)[C@H](C)NC)C(=O)N1C[C@@H](O)C[C@H]1Cc1c(-c2[nH]c3cc(F)ccc3c2C[C@@H]2C[C@H](O)CN2C(=O)[C@H](CC)NC(=O)[C@H](C)NC)[nH]c2cc(F)ccc12 [Birinapant] | -136 | –
Cn1cnc(N)c2ncnc1-2 [3-Methyladenine] + CC[C@H](NC(=O)[C@H](C)NC)C(=O)N1C[C@@H](O)C[C@H]1Cc1c(-c2[nH]c3cc(F)ccc3c2C[C@@H]2C[C@H](O)CN2C(=O)[C@H](CC)NC(=O)[C@H](C)NC)[nH]c2cc(F)ccc12 [Birinapant] | 238 | –
COc1cc(F)c(C(C)C)cc1-c1ccc(C(F)(F)F)cc1CN1C(=O)O[C@H](c2cc(C(F)(F)F)cc(C(F)(F)F)c2)[C@@H]1C [Anacetrapib] + CC[C@H](NC(=O)[C@H](C)NC)C(=O)N1C[C@@H](O)C[C@H]1Cc1c(-c2[nH]c3cc(F)ccc3c2C[C@@H]2C[C@H](O)CN2C(=O)[C@H](CC)NC(=O)[C@H](C)NC)[nH]c2cc(F)ccc12 [Birinapant] | -71.8 | –
CC(=O)O/N=C1/C(=C2/C(=O)Nc3cc(Br)ccc32)Nc2ccccc21 [6-Bromoindirubin-3'-acetoxime] + CC[C@H](NC(=O)[C@H](C)NC)C(=O)N1C[C@@H](O)C[C@H]1Cc1c(-c2[nH]c3cc(F)ccc3c2C[C@@H]2C[C@H](O)CN2C(=O)[C@H](CC)NC(=O)[C@H](C)NC)[nH]c2cc(F)ccc12 [Birinapant] | 131 | –
NC(=O)c1ccc(N(C(N)=O)c2c(F)cccc2F)nc1-c1ccc(F)cc1F + CC[C@H](NC(=O)[C@H](C)NC)C(=O)N1C[C@@H](O)C[C@H]1Cc1c(-c2[nH]c3cc(F)ccc3c2C[C@@H]2C[C@H](O)CN2C(=O)[C@H](CC)NC(=O)[C@H](C)NC)[nH]c2cc(F)ccc12 [Birinapant] | 69.1 | –
Cc1cccc(Nc2nc(-c3ccncc3)cs2)c1 + CC[C@H](NC(=O)[C@H](C)NC)C(=O)N1C[C@@H](O)C[C@H]1Cc1c(-c2[nH]c3cc(F)ccc3c2C[C@@H]2C[C@H](O)CN2C(=O)[C@H](CC)NC(=O)[C@H](C)NC)[nH]c2cc(F)ccc12 [Birinapant] | 69.4 | –
Cc1c[nH]c(/C=C2\C(=O)Nc3ccccc32)c1CCC(=O)O + CC[C@H](NC(=O)[C@H](C)NC)C(=O)N1C[C@@H](O)C[C@H]1Cc1c(-c2[nH]c3cc(F)ccc3c2C[C@@H]2C[C@H](O)CN2C(=O)[C@H](CC)NC(=O)[C@H](C)NC)[nH]c2cc(F)ccc12 [Birinapant] | 54.2 | –
N#CC(c1ccnc(OCc2ccc(CN3CCOCC3)cc2)n1)c1nc2ccccc2s1 (stereo not given) + CC[C@H](NC(=O)[C@H](C)NC)C(=O)N1C[C@@H](O)C[C@H]1Cc1c(-c2[nH]c3cc(F)ccc3c2C[C@@H]2C[C@H](O)CN2C(=O)[C@H](CC)NC(=O)[C@H](C)NC)[nH]c2cc(F)ccc12 [Birinapant] | 104 | –
Cc1ccc(C(=O)N(CCCN)[C@@H](c2nc3cc(Cl)ccc3c(=O)n2Cc2ccccc2)C(C)C)cc1 [Ispinesib] + CC[C@H](NC(=O)[C@H](C)NC)C(=O)N1C[C@@H](O)C[C@H]1Cc1c(-c2[nH]c3cc(F)ccc3c2C[C@@H]2C[C@H](O)CN2C(=O)[C@H](CC)NC(=O)[C@H](C)NC)[nH]c2cc(F)ccc12 [Birinapant] | -86.8 | –
COc1cccc2c1C(=O)c1c(O)c3c(c(O)c1C2=O)C[C@@](O)(C(=O)CO)C[C@@H]3O[C@H]1C[C@H](N)[C@@H](O)[C@H](C)O1 [Epirubicin hydrochloride] + CC[C@H](NC(=O)[C@H](C)NC)C(=O)N1C[C@@H](O)C[C@H]1Cc1c(-c2[nH]c3cc(F)ccc3c2C[C@@H]2C[C@H](O)CN2C(=O)[C@H](CC)NC(=O)[C@H](C)NC)[nH]c2cc(F)ccc12 [Birinapant] | -93.1 | –
CC[C@@]1(O)C[C@H](O[C@H]2C[C@H](N(C)C)[C@H](O[C@H]3C[C@H](O)[C@H](O[C@H]4CCC(=O)[C@H](C)O4)[C@H](C)O3)[C@H](C)O2)c2c(cc3c(c2O)C(=O)c2c(O)cccc2C3=O)[C@H]1C(=O)OC [Aclarubicin] + CC[C@H](NC(=O)[C@H](C)NC)C(=O)N1C[C@@H](O)C[C@H]1Cc1c(-c2[nH]c3cc(F)ccc3c2C[C@@H]2C[C@H](O)CN2C(=O)[C@H](CC)NC(=O)[C@H](C)NC)[nH]c2cc(F)ccc12 [Birinapant] | -147 | -1130
C=CCNc1c(O)cc2c(O)c1C[C@@H](C)C[C@H](OC)[C@H](O)[C@@H](C)/C=C(\C)[C@H](OC(N)=O)[C@@H](OC)/C=C\C=C(/C)C(=O)N2 [Retaspimycin] + CC[C@H](NC(=O)[C@H](C)NC)C(=O)N1C[C@@H](O)C[C@H]1Cc1c(-c2[nH]c3cc(F)ccc3c2C[C@@H]2C[C@H](O)CN2C(=O)[C@H](CC)NC(=O)[C@H](C)NC)[nH]c2cc(F)ccc12 [Birinapant] | -10.7 | –
CN(C)c1ccc(C(=C2C=CC(=[N+](C)C)C=C2)c2ccc(N(C)C)cc2)cc1 [Methylrosaniline chloride] + CC[C@H](NC(=O)[C@H](C)NC)C(=O)N1C[C@@H](O)C[C@H]1Cc1c(-c2[nH]c3cc(F)ccc3c2C[C@@H]2C[C@H](O)CN2C(=O)[C@H](CC)NC(=O)[C@H](C)NC)[nH]c2cc(F)ccc12 [Birinapant] | -147 | –
CCS(=O)(=O)N1CC(CC#N)(n2cc(-c3ncnc4[nH]ccc34)cn2)C1 [Baricitinib] + CC[C@H](NC(=O)[C@H](C)NC)C(=O)N1C[C@@H](O)C[C@H]1Cc1c(-c2[nH]c3cc(F)ccc3c2C[C@@H]2C[C@H](O)CN2C(=O)[C@H](CC)NC(=O)[C@H](C)NC)[nH]c2cc(F)ccc12 [Birinapant] | 48.3 | –
CCc1cc2c(cc1N1CCC(N3CCOCC3)CC1)C(C)(C)c1[nH]c3cc(C#N)ccc3c1C2=O + CC[C@H](NC(=O)[C@H](C)NC)C(=O)N1C[C@@H](O)C[C@H]1Cc1c(-c2[nH]c3cc(F)ccc3c2C[C@@H]2C[C@H](O)CN2C(=O)[C@H](CC)NC(=O)[C@H](C)NC)[nH]c2cc(F)ccc12 [Birinapant] | 183 | –
COC1=C2C[C@@H](C)C[C@H](OC)[C@H](O)[C@@H](C)/C=C(\C)[C@H](OC(N)=O)[C@@H](OC)/C=C\C=C(/C)C(=O)NC(=CC1=O)C2=O [Geldanamycin] + CC[C@H](NC(=O)[C@H](C)NC)C(=O)N1C[C@@H](O)C[C@H]1Cc1c(-c2[nH]c3cc(F)ccc3c2C[C@@H]2C[C@H](O)CN2C(=O)[C@H](CC)NC(=O)[C@H](C)NC)[nH]c2cc(F)ccc12 [Birinapant] | 115 | -710
C[Se]CC[C@H](N)C(=O)O [L-selenomethionine] + CC[C@H](NC(=O)[C@H](C)NC)C(=O)N1C[C@@H](O)C[C@H]1Cc1c(-c2[nH]c3cc(F)ccc3c2C[C@@H]2C[C@H](O)CN2C(=O)[C@H](CC)NC(=O)[C@H](C)NC)[nH]c2cc(F)ccc12 [Birinapant] | 115 | –
NC(=O)Nc1cc(-c2cccc(F)c2)sc1C(=O)N[C@H]1CCCNC1 + CC[C@H](NC(=O)[C@H](C)NC)C(=O)N1C[C@@H](O)C[C@H]1Cc1c(-c2[nH]c3cc(F)ccc3c2C[C@@H]2C[C@H](O)CN2C(=O)[C@H](CC)NC(=O)[C@H](C)NC)[nH]c2cc(F)ccc12 [Birinapant] | 119 | –
COc1ccc(C(=O)CC2(O)C(=O)Nc3c(Cl)ccc(Cl)c32)cc1 (stereo not given) + CC[C@H](NC(=O)[C@H](C)NC)C(=O)N1C[C@@H](O)C[C@H]1Cc1c(-c2[nH]c3cc(F)ccc3c2C[C@@H]2C[C@H](O)CN2C(=O)[C@H](CC)NC(=O)[C@H](C)NC)[nH]c2cc(F)ccc12 [Birinapant] | 27 | –
Nc1nccc(-c2ccc3noc(-c4ccc(Cl)cc4)c3c2)n1 [Pim 1 Inhibitor 2] + CC[C@H](NC(=O)[C@H](C)NC)C(=O)N1C[C@@H](O)C[C@H]1Cc1c(-c2[nH]c3cc(F)ccc3c2C[C@@H]2C[C@H](O)CN2C(=O)[C@H](CC)NC(=O)[C@H](C)NC)[nH]c2cc(F)ccc12 [Birinapant] | 12.2 | –
